Each structure is given as a SMILES string. Records with an inconclusive call do not appear. Unmarked numbers belong to inactive results. Calls of active or inactive are those of the source. Calls come from the whole dose curve; as a rule, active = well fitted curve in the direction sought with a large enough effect in the repeat runs; inconclusive = weak or mixed curves; inactive = no such curve, though single readings can be large; an effect the other way counts as inactive or inconclusive.
% is set by controls: 0 for no effect and ±100 for the full control effect.

The first test can be described thus: A CellTox Green Cytotoxicity Assay to monitor cytotoxicity in HepG2 cells - 16 hour (AID 1224876). Note: nearly all actives have a fitted effect of over 45% in size. Conditions: CellTox Green fluorescence; series mostly up to 76.8 µM; cytotoxicity increase: at the top concentration. In outline:
(§1)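 HepG2 cells, 600/well, preincubated 5 h with CellTox Green dye, then exposed to Tox21 compounds in DMSO at 37 C for up to 40 h. Dead-cell DNA fluorescence read at the indicated time point.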
As for `CCCCCCOC(=O)C(C)C`, the “cytotoxicity increase” value was -12.3%.
The same measure, in the same setting: the same measure for `COC(=O)c1cc(S(N)(=O)=O)ccc1OC`: -8.68% [at 35.3 µM]; for `C=CC(C)(O)CCCC(C)CCCC(C)CCCC(C)C` (stereo unspecified): -8.75%.
Same read-out and setting: the value for `CN1C(=O)CC(C)(c2ccccc2)C1=O` (stereo unspecified) was -16.2% [at 35.3 µM]; that for `C[C@]12CCC(=O)C=C1C=C[C@@H]1[C@@H]2CC[C@@]2(C)[C@H]1CC[C@@]21CCC(=O)O1` was -10.8% [at 35.3 µM]; that for `Cc1occc1C(=O)Nc1ccc(C(=O)N2CCC(F)(F)/C(=C\C(=O)N3CCC(N4CCCCC4)CC3)c3ccccc32)cc1` was 0.23% [at 35.3 µM].
Still for that read-out and setting: the value for `CCCC1C(CC)=CC(CC)=CN1c1ccccc1` (stereo unspecified) was 8.2%; that for `CC(=O)[C@H]1CC[C@H]2[C@@H]3C[C@H](C)C4=CC(=O)CC[C@]4(C)[C@H]3[C@@H](O)C[C@]12C` was 0.322% [at 35.3 µM].
In the case of `C=CC(=C)CCCC(C)(C)OC(C)=O`, the “cytotoxicity increase” value is -12%.
On the same count and under the same terms, the value for `O=S1OCCO1` was 0.0582%; that for `C1COCO1` was 0.829%.
The same measure, in the same setting: the same measure for `CC(=O)Nc1ccccc1C`: -16.6%; for `COc1cc2[nH]c(=O)[nH]c(=O)c2cc1OC`: -19.8% [at 35.3 µM].
The same measure, in the same setting: the same measure for `N#C/C(=C1/SC[C@@H](c2ccc(Cl)cc2Cl)S1)n1ccnc1`: 0.0148% [at 35.3 µM].

The next test is described as follows: qHTS RealTime-Glo MT Cell Viability Assay in HepG2 cells - 32 hour (AID 1224877). Note: nearly all actives have a fitted effect of over 55% in size. Conditions: RealTime-Glo luminescence; series mostly up to 76.8 µM; activity change, negative = cytotoxic: at the top concentration. In outline:
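HepG2 cells (600/well) were dispensed with RealTime-Glo reagents, incubated 5 h at 37 °C, then treated with compounds in DMSO for up to 40 h. Nonlytic NanoLuc luminescence reflecting viable cells was read at each stated time point.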
On to `CNC(=O)N(c1ccccc1)c1ccccc1`, for which the “activity change, negative = cytotoxic” value is -0.905%.
As to `CC1(C)C(=O)N(Br)C(=O)N1Cl`, the “activity change, negative = cytotoxic” value is -0.82%.
Same read-out and setting: the same measure for `CCCCCCCCSCCO`: 2.03%; for `CC#N`: 6.88%.
Still for that read-out and setting: the value for `NC(=O)Nc1ccc(Cl)cc1` was 1.62%; that for `OC/C(Br)=C(\Br)CO` was 2.43%; that for `CC1=CC(=O)CC(C)(C)C1(O)/C=C/C(C)=C\C(=O)O` (stereo unspecified) was 0.567%.
The same measure, in the same setting: the same measure for `CCCOC(=O)c1ccc(N)cc1`: 0.284% [at 35.3 µM]; for `CCCCC(CC)CNCC(CC)CCCC` (stereo unspecified): 1.08%; for `O=C(CCC1CCN(Cc2ccccc2)CC1)c1ccc2c(c1)NCCCC2`: -25.7% [at 35.3 µM].
In the case of `CC(=O)OCC(=O)[C@H]1CC[C@H]2[C@@H]3CCC4=CC(=O)CC[C@]4(C)[C@H]3CC[C@]12C`, the “activity change, negative = cytotoxic” value was -10.7% [at 35.3 µM].
Regarding `COC(=O)c1cc(Cl)ccc1NS(=O)(=O)C(F)(F)F`, the “activity change, negative = cytotoxic” value is 0.424% [at 35.3 µM].
On the same count and under the same terms, the same measure for `CC(=O)CC(c1ccc([N+](=O)[O-])cc1)c1c(O)c2ccccc2oc1=O` (stereo unspecified): 0.692% [at 35.3 µM].
Same read-out and setting: the value for `CCOC(=O)c1ccccc1OC` was 0.122%; that for `c1cnc2c(n1)CCCC2` was -0.436%; that for `CO[C@H]1O[C@H](CO)[C@@H](O)[C@H](O)[C@H]1O` was 0.857%.
Same read-out and setting: the value for `O=C(/C=C/c1ccccc1)OCCCc1ccccc1` was 2.03%.
Take `C=CCCCCCCCCCCCCCCCC`: the activity change, negative = cytotoxic is 7.54% [at 6.97 µM].
As to `CCCCC(=O)O[C@]1(C(=O)CO)CC[C@H]2[C@@H]3CCC4=CC(=O)CC[C@]4(C)[C@H]3[C@@H](O)C[C@@]21C`, the “activity change, negative = cytotoxic” value is -0.929% [at 35.3 µM].
Same read-out and setting: the value for `NC(=O)N(O)[C@@H]1C=C[C@H](Oc2cccc(Oc3ccc(F)cc3)c2)C1` was -18.9%.
The same measure, in the same setting: the value for `CC1CC(O)CC(C)(C)C1` (stereo unspecified) was -0.141%.
Same read-out and setting: the same measure for `N#C[C@@H]1C[C@@H]2C[C@@H]2N1C(=O)[C@@H](N)C12CC3CC(CC(O)(C3)C1)C2`: 4.04% [at 35.3 µM].
Consider `O=Cc1c(Cl)cccc1Cl`, for which the “activity change, negative = cytotoxic” value was 1.43%.
Regarding `CC1(C)O[C@@H]2C[C@H]3[C@@H]4CCC5=CC(=O)C=C[C@]5(C)[C@H]4[C@@H](O)C[C@]3(C)[C@]2(C(=O)CO)O1`, the “activity change, negative = cytotoxic” value was -0.859% [at 35.3 µM].
On the same count and under the same terms, the same measure for `CCCCCCCCCCCCCCCCBr`: 2.91% [at 15.8 µM].
Still for that read-out and setting: the value for `CCCCCCOC(=O)C(C)C` was -0.151%; that for `COC(=O)c1cc(S(N)(=O)=O)ccc1OC` was 0.227% [at 35.3 µM]; that for `C=CC(C)(O)CCCC(C)CCCC(C)CCCC(C)C` (stereo unspecified) was -6.46%.
On to `CN1C(=O)CC(C)(c2ccccc2)C1=O` (stereo unspecified), for which the “activity change, negative = cytotoxic” value was -0.188% [at 35.3 µM].
Same read-out and setting: the value for `C[C@]12CCC(=O)C=C1C=C[C@@H]1[C@@H]2CC[C@@]2(C)[C@H]1CC[C@@]21CCC(=O)O1` was -16.7% [at 35.3 µM].
As for `Cc1occc1C(=O)Nc1ccc(C(=O)N2CCC(F)(F)/C(=C\C(=O)N3CCC(N4CCCCC4)CC3)c3ccccc32)cc1`, the “activity change, negative = cytotoxic” value was -10.2% [at 35.3 µM].
As to `CCCC1C(CC)=CC(CC)=CN1c1ccccc1` (stereo unspecified), the “activity change, negative = cytotoxic” value is -7.65%.
Same read-out and setting: the value for `CC(=O)[C@H]1CC[C@H]2[C@@H]3C[C@H](C)C4=CC(=O)CC[C@]4(C)[C@H]3[C@@H](O)C[C@]12C` was -3.03% [at 35.3 µM]; that for `C=CC(=C)CCCC(C)(C)OC(C)=O` was -0.077%; that for `O=S1OCCO1` was 0.15%.
The same measure, in the same setting: the value for `C1COCO1` was 4.6%; that for `CC(=O)Nc1ccccc1C` was -0.157%; that for `COc1cc2[nH]c(=O)[nH]c(=O)c2cc1OC` was -0.283% [at 35.3 µM].
Same read-out and setting: the same measure for `N#C/C(=C1/SC[C@@H](c2ccc(Cl)cc2Cl)S1)n1ccnc1`: -22.6% [at 35.3 µM].

A further test is described as follows: A CellTox Green Cytotoxicity Assay to monitor cytotoxicity in HepG2 cells - 24 hour (AID 1224878). Note: nearly all actives have a fitted effect of over 45% in size. Note: potency is the fitted concentration of half-maximal effect. Conditions: CellTox Green fluorescence; series mostly up to 76.8 µM; cytotoxicity: at the top concentration. The method in brief: as §1
Consider `CNC(=O)N(c1ccccc1)c1ccccc1`, for which the “cytotoxicity” value was 8.89%.
The same measure, in the same setting: the value for `CC1(C)C(=O)N(Br)C(=O)N1Cl` was -16.7%.
Turning to `CCCCCCCCSCCO`, the Potency was 43.6 µM (active).
As for `CC#N`, the “cytotoxicity” value was -1.73%.
`OC/C(Br)=C(\Br)CO`: the “cytotoxicity” value was -9.18%.
Same read-out and setting: the same measure for `CC1=CC(=O)CC(C)(C)C1(O)/C=C/C(C)=C\C(=O)O` (stereo unspecified): -0.367%; for `CCCOC(=O)c1ccc(N)cc1`: 20.1% [at 35.3 µM]; for `CCCCC(CC)CNCC(CC)CCCC` (stereo unspecified): 2.35%.
Same read-out and setting: the value for `O=C(CCC1CCN(Cc2ccccc2)CC1)c1ccc2c(c1)NCCCC2` was 21.9% [at 35.3 µM]; that for `CC(=O)OCC(=O)[C@H]1CC[C@H]2[C@@H]3CCC4=CC(=O)CC[C@]4(C)[C@H]3CC[C@]12C` was 1.29% [at 35.3 µM]; that for `COC(=O)c1cc(Cl)ccc1NS(=O)(=O)C(F)(F)F` was 2.13% [at 35.3 µM].
On the same count and under the same terms, the value for `CC(=O)CC(c1ccc([N+](=O)[O-])cc1)c1c(O)c2ccccc2oc1=O` (stereo unspecified) was -0.364% [at 35.3 µM]; that for `CCOC(=O)c1ccccc1OC` was -0.246%.
Turning to `c1cnc2c(n1)CCCC2`, the Potency was 38.9 µM (active).
As for `CO[C@H]1O[C@H](CO)[C@@H](O)[C@H](O)[C@H]1O`, the “cytotoxicity” value is 0.729%.
For the compound `O=C(/C=C/c1ccccc1)OCCCc1ccccc1`, the “cytotoxicity” value was -14%.
In the case of `C=CCCCCCCCCCCCCCCCC`, the cytotoxicity was -19.1% [at 6.97 µM].
On the same count and under the same terms, the value for `CCCCC(=O)O[C@]1(C(=O)CO)CC[C@H]2[C@@H]3CCC4=CC(=O)CC[C@]4(C)[C@H]3[C@@H](O)C[C@@]21C` was -6.75% [at 35.3 µM].
As for `NC(=O)N(O)[C@@H]1C=C[C@H](Oc2cccc(Oc3ccc(F)cc3)c2)C1`, the Potency was 38.9 µM (active).
Turning to `CC1CC(O)CC(C)(C)C1` (stereo unspecified), the “cytotoxicity” value was 9.56%.
The same measure, in the same setting: the value for `N#C[C@@H]1C[C@@H]2C[C@@H]2N1C(=O)[C@@H](N)C12CC3CC(CC(O)(C3)C1)C2` was -3.71% [at 35.3 µM]; that for `O=Cc1c(Cl)cccc1Cl` was -7.33%.
Take `CC1(C)O[C@@H]2C[C@H]3[C@@H]4CCC5=CC(=O)C=C[C@]5(C)[C@H]4[C@@H](O)C[C@]3(C)[C@]2(C(=O)CO)O1`: the “cytotoxicity” value is -12.5% [at 35.3 µM].
Still for that read-out and setting: the value for `CCCCCCCCCCCCCCCCBr` was -6.35% [at 15.8 µM]; that for `CCCCCCOC(=O)C(C)C` was -13.6%; that for `COC(=O)c1cc(S(N)(=O)=O)ccc1OC` was -9.05% [at 35.3 µM].
The same measure, in the same setting: the same measure for `C=CC(C)(O)CCCC(C)CCCC(C)CCCC(C)C` (stereo unspecified): -7.54%; for `CN1C(=O)CC(C)(c2ccccc2)C1=O` (stereo unspecified): -15.6% [at 35.3 µM]; for `C[C@]12CCC(=O)C=C1C=C[C@@H]1[C@@H]2CC[C@@]2(C)[C@H]1CC[C@@]21CCC(=O)O1`: -8.24% [at 35.3 µM].
Still for that read-out and setting: the same measure for `Cc1occc1C(=O)Nc1ccc(C(=O)N2CCC(F)(F)/C(=C\C(=O)N3CCC(N4CCCCC4)CC3)c3ccccc32)cc1`: 15.5% [at 35.3 µM].
Consider `CCCC1C(CC)=CC(CC)=CN1c1ccccc1` (stereo unspecified), for which the “cytotoxicity” value was 6.6%.
Same read-out and setting: the value for `CC(=O)[C@H]1CC[C@H]2[C@@H]3C[C@H](C)C4=CC(=O)CC[C@]4(C)[C@H]3[C@@H](O)C[C@]12C` was 2.86% [at 35.3 µM]; that for `C=CC(=C)CCCC(C)(C)OC(C)=O` was -11.8%.
On the same count and under the same terms, the value for `O=S1OCCO1` was -0.731%.
The same measure, in the same setting: the same measure for `C1COCO1`: 0.641%; for `CC(=O)Nc1ccccc1C`: -18.8%.
As to `COc1cc2[nH]c(=O)[nH]c(=O)c2cc1OC`, the “cytotoxicity” value was -18% [at 35.3 µM].
For `N#C/C(=C1/SC[C@@H](c2ccc(Cl)cc2Cl)S1)n1ccnc1`, the “cytotoxicity” value is -1.32% [at 35.3 µM].

These data come from PubChem BioAssay (Tox21).
